PubChem BioAssay AID463173 (ICCB-Longwood Screening Facility, Harvard Medical School, 2010)
The campaign covered roughly 52,000 compounds. About 4,300 (8.3%) were called active. Rule as the data show it: active = survival mostly below about 52% (no sharp cut-off); inactive = mostly above about 56%. For the sample, actives were picked, then their nearest neighbours and some compounds at random.

Each molecule was assayed on DeltatarO mutant (assay: S. aureus survival, RN4220 and DeltatarO strains – OD600, teichoic acid synthesis inhibitors, primary screen (AID 463173)). Details: S. aureus RN4220 wild type/DeltatarO growth, OD600, 18 h, hits give low values, screened at 18.75 µg/mL (by protocol).

| Compound | survival |
| --- | --- |
| COCCCNC(=O)c1ccc(CSc2nc3cccnc3n2Cc2ccc(OC)cc2)cc1 | 107% (inactive) |
| Cc1ccc(Nc2c(-c3c[nH]c4ccccc34)nc3ccccn23)cc1 | 114% (inactive) |
| COc1ccccc1CNC(=O)c1ccc(Cn2c(SCc3ccccc3)nc3cccnc32)cc1 | 37% (active) |
| CSc1ccc(C(=O)Nc2ccc(-c3nc4ccccc4s3)c(O)c2)cc1 | 32% (active) |
| COc1ccc(S(=O)(=O)NC2(C(F)(F)F)NC(=O)N(CCc3ccccc3)C2=O)cc1 (configuration not stated) | 99% (inactive) |
| O=S(=O)(N1CCCCC1)N1CCN(c2ccc(F)cc2)CC1 | 65% (active) |
| Cc1cccc(C)c1NC(=O)c1cc2sccc2n1Cc1ccc(F)cc1 | 96% (inactive) |
| COc1ccc(N2CCN(S(=O)(=O)c3ccc(C4CCCCC4)cc3)CC2)cc1 | 79% (inactive) |
| CCOC(=O)CC(NC(=O)CCc1c(C)nc2ncnn2c1C)c1ccc(OC(C)C)cc1 (configuration not stated) | 114% (inactive) |
| Cc1ccccc1NC(=O)c1cc2c(-c3ccccc3)nn(-c3ccccc3)c2s1 | 57% (inactive) |
| COc1ccc2c(c1)c(CC(=O)Nc1cc(C)c(OC)c(C)c1)c(C)n2C(=O)c1ccc(Cl)cc1 | 71% (inactive) |
| Cc1c(Cl)cccc1NC(=O)Cn1cnc2nc3c(cc2c1=O)CCCC3 | 126% (inactive) |
| COc1cccc(-c2ccc3c(N)c(C(=O)Nc4cc(C(F)(F)F)ccc4OC)sc3n2)c1 | 89% (inactive) |
| Cc1cc(C)c(NC(=O)C2CCN(C(=O)N3CC(C)Oc4ccc(Cl)cc43)CC2)c(C)c1 (configuration not stated) | 56% (inactive) |
| CCc1ccc(-n2c(=O)c3c4c(sc3n(CC(=O)c3ccc(F)cc3)c2=O)CCC4)cc1 | 81% (inactive) |
| Cc1oc(-c2ccccc2Cl)nc1CS(=O)CC(=O)N1CCN(c2cccc(C(F)(F)F)c2)CC1 (configuration not stated) | 131% (inactive) |
| Cc1c(C(=O)N2CCC(c3nc4ccccc4s3)CC2)oc2cc(Br)ccc12 | 107% (inactive) |
| O=C(CCSCc1cnn(-c2ccccc2)c1-n1cccc1)NCc1ccccc1Cl | 54% (active) |
| COc1c(C)cccc1C(=O)Nc1cccc2ccc(C)nc12 | -1% (active) |
| O=C(CSc1nc2ccccc2nc1Cc1ccccc1F)Nc1cccc(C(F)(F)F)c1 | 35% (active) |
| O=C(Cn1c(SCCOc2ccc(Cl)cc2)nc2ccccc21)N1CCCCC1 | 50% (inactive) |
| Cc1ccc(NC(=O)c2cc(S(=O)(=O)NCCC3=CCCCC3)ccc2F)cc1F | 115% (inactive) |
| Cc1ccc(CCNC(=O)c2ccc(NC(=O)N3CC(C)Sc4ccccc43)cc2)cc1 (configuration not stated) | 73% (inactive) |

| Compound | survival |
| --- | --- |
| COc1ccccc1NC(=O)c1c(C)cc(C)nc1SCC(=O)Nc1ccc(C)cc1 | 51% (inactive) |
| CCCOc1ccc(-c2nc3ccccc3c(=O)o2)cc1 | 64% (inactive) |
| Cc1cc(C)c2oc(-c3cc(NC(=O)Cc4ccccc4)ccc3Cl)nc2c1 | 31% (active) |
| Cc1nc2ccc(S(=O)(=O)NCC(=O)Nc3ccc(F)cc3F)cc2s1 | 120% (inactive) |
| COc1ccc(-n2nc3ccc(NC(=O)c4cccc(OCCC(C)C)c4)cc3n2)cc1 | 121% (inactive) |
| COc1ccc(OC)c(-c2cc(C(=O)NCc3ccc(Cl)cc3)no2)c1 | 47% (inactive) |
| COc1cccc(CNC(=O)CSc2ccc(-c3sc(-c4ccccc4)nc3C)nn2)c1 | 26% (inactive) |
| CCOc1ccc(CCNC(=O)C2COc3ccccc3C2)cc1OCC (configuration not stated) | 0% (active) |
| CCN(CC)c1ccc(NC(=O)CCc2c(C)nc3ncnn3c2C)c(C)c1 | 115% (inactive) |
| O=C(COc1ccc(S(=O)(=O)NC2CCCCC2)cc1)Nc1ccc(C(F)(F)F)cc1 | 64% (inactive) |
| Cc1ccc(-c2cc(C(F)(F)F)c(C#N)c(SCC(=O)O)n2)cc1 | 66% (inactive) |
| CC(C)c1ccc(NC(=O)C(Cc2ccccc2)n2cccc2)cc1 (configuration not stated) | 23% (active) |
| O=C(c1ccc2c(c1)N(Cc1ccc(F)cc1)C(=O)c1ccccc1S2(=O)=O)N1CCC(Cc2ccccc2)CC1 | 72% (inactive) |
| CNC(=O)CN(C#N)c1nc(N(C)C)nc(N(C)C)n1 | 87% (inactive) |
| COc1cccc(NC(=O)Cn2cc(C(=O)C3CCCCC3)c3ccccc32)c1 | 79% (inactive) |
| CC(C)CCN(Cc1ccco1)C(=O)c1cc2c(s1)-c1ccccc1OC2 | -4% (active) |
| COc1ccc(C2CC(=O)N(Cc3ccc(F)cc3)c3ccccc3S2)cc1OC (configuration not stated) | 100% (inactive) |
| Cc1cccc(C)c1NC(=O)CSc1nc(-c2ccccc2)nc2c1Cc1c(CO)cnc(C)c1O2 | 87% (inactive) |
| CNS(=O)(=O)c1ccc(NC(=O)c2cnn3c(C(F)F)cc(-c4ccccc4)nc23)cc1 | 66% (inactive) |
| COc1ccc(OCC(=O)NCCS(=O)(=O)N2CCN(c3cccc(Cl)c3)CC2)cc1 | 85% (inactive) |
| CSc1ccc(CNC(=O)c2cc3c(=O)n(Cc4ccco4)ccc3nc2C)cc1 | 94% (inactive) |
| Cc1ccsc1CN(C(=O)COc1ccc(Br)cc1)C1CCS(=O)(=O)C1 (configuration not stated) | 73% (inactive) |
| Clc1ccc(CCNC(c2ccc(Cl)cc2)c2nnc(-c3ccccc3)o2)cc1 (configuration not stated) | 98% (inactive) |

| Compound | survival |
| --- | --- |
| COc1cccc(CCNC(=O)c2c(O)nc3ccccn3c2=O)c1 | 48% (active) |
| COc1ccc(-c2nc3ccccc3o2)cc1NC(=O)c1cccc2c(Cl)cccc12 | 52% (inactive) |
| Cn1c(=O)c2c(nc(SCC(=O)Nc3ccc(F)cc3F)n2Cc2ccccc2)n(C)c1=O | 135% (inactive) |
| O=C(Nc1ccccc1)c1ccc(F)cc1 | 76% (inactive) |
| Cc1cccc(-c2nc(SCCCOc3ccc(Cl)c(C)c3)n3[nH]c(=O)cc3n2)c1 | 72% (inactive) |
| CCCCN1C(C(=O)c2ccccc2)=C(OC(=O)CC)c2ccccc2S1(=O)=O | -4% (active) |
| CCc1ccc(C(=O)c2cn(CC(=O)Nc3cc(OC)cc(OC)c3)c3ccc(CC)cc3c2=O)cc1 | 84% (inactive) |
| COc1cccc(C2C3CN(C(C)=O)CC=C3C(C#N)=C(N)C2(C#N)C#N)c1 (configuration not stated) | 93% (inactive) |
| O=C(Cn1c(-c2cccs2)cc2cc(F)ccc21)NCCCN1CCN(c2ccccc2F)CC1 | 67% (inactive) |
| O=C1CC(N2CCC(c3nc4ccccc4[nH]3)CC2)C(=O)N1 (configuration not stated) | 84% (inactive) |
| COc1ccc(CNC(=O)Cn2c(SCC(=O)Nc3ccc(OC)cc3)nc3ccccc32)cc1 | 89% (inactive) |
| Cc1nn(C(=O)c2ccccc2)c(C)c1Sc1ccc(Cl)cc1 | 10% (active) |
| Cc1cccc(NC2=NCC(=O)N2Cc2ccccc2)c1 | 89% (inactive) |
| Cn1c(SCC(=O)c2ccc(F)cc2)nnc1-c1ccccc1Br | 57% (inactive) |
| CC1(C)C(=O)N(CC(=O)Nc2cccc(F)c2)c2ccc(S(=O)(=O)N3CCCCC3)cc21 | 81% (inactive) |
| CCc1ccc2[nH]c(=O)c(C(c3nnnn3C3CCCC3)N(Cc3ccccc3)Cc3ccco3)cc2c1 (configuration not stated) | 104% (inactive) |
| Cc1ccc(NC(=O)/C=C/c2ccccc2Cl)cc1Cl | 67% (inactive) |
| CCc1ccc(C2N=C(N)Nc3nc4ccccc4n32)cc1 (configuration not stated) | 137% (inactive) |
| CCCc1cc(=O)[nH]c(Nc2cc(C)cc(C)c2)n1 | 108% (inactive) |
| COc1ccc2nc(N(Cc3cccnc3)C(=O)COc3ccccc3)sc2c1 | 90% (inactive) |
| CCOc1ccc(-c2nc(CSCC(=O)NCc3ccc(C)cc3)c(C)o2)cc1 | 78% (inactive) |
